# This is one part of a sample in which hits are shown more often than they occur.
# FBPA Giardia inh: blocks Giardia fructose-bisphosphate aldolase activity; A8B2U2; Potency, µM (doses to about 59.6 µM), for the others: at the highest dose activity, negative = inhibition, most hits filed as inhibitors; hit rate 0.71% among 290,000; purified Giardia FBPA; also: potency is read from the fitted curve at half-maximal effect; % is scaled to controls: 0 for no effect and ±100 for the full control effect; nearly all actives have a fitted effect of over 55% in size
#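 Giardia FBPA (40 nM reagent) was preincubated 10 min at RT with compound (up to 57.5 uM final), then substrate plus GAPDH/TPI/NAD/arsenate coupling system with diaphorase/resazurin was added; resorufin fluorescence (525/598 nm) was read after 20 min.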
# LmPK inh: blocks Leishmania mexicana pyruvate kinase activity; Q27686; purified LmPK, Kinase-Glo ATP luminescence, 1 h; Potency, µM (doses to about 57.5 µM), inactives show at the highest dose activity change, negative = inhibition, hits mostly inhibitors; hit rate 0.37% among 290,000; AID 1721; also: potency is read from the fitted curve at half-maximal effect; % is scaled to controls: 0 for no effect and ±100 for the full control effect
# Target sequence (Q27686 whole entry, looked up): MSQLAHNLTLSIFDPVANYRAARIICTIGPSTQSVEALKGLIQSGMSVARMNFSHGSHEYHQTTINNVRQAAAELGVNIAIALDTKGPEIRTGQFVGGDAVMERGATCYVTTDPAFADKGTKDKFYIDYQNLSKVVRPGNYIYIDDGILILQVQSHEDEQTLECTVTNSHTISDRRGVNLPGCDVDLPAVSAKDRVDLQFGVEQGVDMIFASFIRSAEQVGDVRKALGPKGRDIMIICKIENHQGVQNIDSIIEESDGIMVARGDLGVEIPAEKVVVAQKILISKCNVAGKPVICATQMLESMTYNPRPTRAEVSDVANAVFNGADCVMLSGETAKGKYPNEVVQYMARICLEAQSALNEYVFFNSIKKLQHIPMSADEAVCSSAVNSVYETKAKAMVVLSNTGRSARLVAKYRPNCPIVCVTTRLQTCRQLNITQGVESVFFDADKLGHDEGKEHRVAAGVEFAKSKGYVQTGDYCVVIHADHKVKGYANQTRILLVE
#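 Screened at intermediate enzyme activity to detect both inhibitors and activators: LmPK at 0.1 nM, with a 0.5 nM enzyme column as activation reference. PEP 0.5 mM, ADP 0.1 mM; ATP detected by luminescence after 1 h.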
# Shiga inhibitor: inhibitors of Shiga toxin in Vero cells | hit rate 9.2% among 290,000 | AID 2315 | Vero cells, Shiga toxin protein synthesis inhibition reporter | inhibition, % at 38.7 µM; in the data active = inhibition mostly above about 28%, no sharp cut-off; inactive = mostly below about 43%; also: 0% is about no effect
# TbPYK inhibitor: blocks Trypanosoma brucei pyruvate kinase | Q57TT1 | TbPYK enzyme, Kinase-Glo Plus ATP luminescence, 45 min | Potency, µM (doses to about 76.8 µM), for inactives: at the highest dose activity, negative = inhibition, actives largely listed as inhibitors | hit rate 0.12% among 410,000; also: potency is read from the fitted curve at half-maximal effect; % is scaled to controls: 0 for no effect and ±100 for the full control effect; nearly all actives have a fitted effect of over 50% in size
#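 TbPYK + substrate in 50 mM TEA pH 7.2, 100 mM KCl, 10 mM MgCl2, 0.05% BSA, 0.01% Tween-20; cpd pinned; ADP 130 uM final; 45 min RT; Kinase-Glo Plus 10 min; luminescence endpoint.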
# Cycloheximide cs: counter-screen for Shiga toxin inhibitors: cycloheximide protein synthesis inhibition; cell reporter, cycloheximide protein synthesis inhibition counterscreen; max response, %; hit rate 12% among 300,000; AID 2314; in the data active = max response mostly above about 13%, no sharp cut-off; inactive = mostly below about 14%; also: read at 38.3 µM for the half of the compounds with a filed dose; 0% is about no effect
# Sm TGR inh: S. mansoni TGR enzyme inhibition; Potency, µM (highest dose often 114 µM), for inactives: top-dose activity change, negative = inhibition, usual class: inhibitors; purified TGR, DTNB reduction, TNB absorbance 405 nm; Q962Y6; AID 485364; hit rate 3% among 360,000; also: potency is read from the fitted curve at half-maximal effect; % is scaled to controls: 0 for no effect and ±100 for the full control effect; nearly all actives have a fitted effect of over 60% in size
#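 Kinetic colorimetric format: TGR-catalysed, NADPH-driven DTNB reduction monitored via TNB absorbance. Enzyme dispensed at 20 nM; compound exposure 15 min at room temperature before reaction start.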
# * hit, by the source's call; ? = inconclusive; nt = no result given; + = active, no number; [ ] = remark or other dose. Unless noted, calls follow the shape of the dose curve; as a rule, active = well fitted curve in the direction sought with a large enough effect; inconclusive = small, poorly fitted or top-dose-only effect, or another doubt; inactive = no such curve, though single readings can be large; an effect the other way counts as inactive or inconclusive.
SMILES,FBPA Giardia inh,LmPK inh,Shiga inhibitor,TbPYK inhibitor,Cycloheximide cs,Sm TGR inh
COc1cccc(NC(=O)c2cccc(C)c2[N+](=O)[O-])c1,-12.7%,3.0%,125.4*,2.3%,27.6*,nt
COC(=O)[C@H]1C[C@@]2(O)CN(S(=O)(=O)c3ccc(C)cc3)C[C@@]2(OC(=O)Nc2c(C)noc2C)C[C@H]1C(=O)OC,nt,nt,nt,-6.8%,nt,nt
CCCN1CCc2c(sc(NC(=S)NC(=O)c3ccccc3)c2C#N)C1,-25.3%,9.6%,42.8*,19.2%,38.2*,?
O=C(C1CCCCC1)N1C[C@H](O)[C@@H](n2cc(-c3ccc(F)cc3)nn2)C[C@@H]1c1ccccc1,nt,nt,nt,2.8%,nt,nt
COc1ccc2c(CC#N)c[nH]c2c1,-16.3%,6.2%,-21.1,1.9%,3.9,50.1µM*
Cc1cc(C)n(C(=O)/C=C/c2cccs2)n1,0.1%,-10.2%,64.4*,-5.7%,28.6*,-7.7%
COC(=O)CSc1nnc(-c2ccccn2)n1N,1.7%,0.7%,14.1,-9.3%,0.7,10.4%
COc1cc(OC)c(/C=N/n2c(C3CCCCC3)n[nH]c2=S)c(OC)c1,0.7%,?,-1.7,8.91µM*,10.4,-3.0%
O=C1NC(=NCc2ccccc2)S/C1=C/c1ccc(O)cc1,12.5%,2.8%,16.1,-3.3%,13.1*,3.8%
CN(C)CCCN(C(=O)CCOc1ccccc1)c1nc2ccc(F)cc2s1,-0.2%,-8.9%[11.5 µM],-6.0,-7.1%,1.6,0.631µM*
COc1ccc(-c2csc(N(C)C(=O)c3ccco3)n2)cc1,18.7%,-0.9%,nt,2.8%,36.9*,9.5%
COc1ccc(N(C)C(=S)Nc2ccc3nc(C)c(C)nc3c2)cc1,?,-4.0%,-1.4,-23.7%,-2.4,56.2µM*
O=C1c2ccccc2S(=O)(=O)N1Cc1nnc(-c2ccccc2Br)o1,7.5%,1.7%,4.8,2.7%,12.4,-3.5%
O=C(N/N=C/C=C\c1ccco1)c1cccnc1,-25.1%,3.8%,-3.4,-11.5%,10.8,25.1µM*
Cn1ncc(Br)c1C(=O)Nc1ccc(Br)cn1,8.7%,2.0%,-2.5,-3.9%,-2.8,0.3%
Clc1ccc(-c2nc3ccncc3[nH]2)cc1,-5.3%,14.1µM*,58.5*,-24.4%,81.8*,-1.5%
Cc1ccc(OCCCCn2c(CCNC(=O)C(C)(C)C)nc3ccccc32)cc1,nt,nt,nt,3.1%,nt,-1.6%
CC1CCCC(C)N1/N=C/c1ccc([N+](=O)[O-])cc1 (configuration not stated),-6.6%,-0.1%,54.1*,-5.1%,42.7*,8.8%
CCCc1nc2ccc(NC(C)=O)cc2c(=O)n1Cc1ccc(Cl)cc1,-2.4%,4.7%,90.1*,1.8%,43.4*,1.5%
COc1cccc(N=Nc2c(O)[nH]c(=S)[nH]c2=O)c1,-16.0%,-25.8%,46.8*,-22.0%,30.9*,-20.0%
Cc1ccc(OCc2cc(C(=O)N(C)CCc3nc4ccccc4[nH]3)no2)cc1C,5.1%,-7.7%,21.5,-8.1%,27.0*,-12.4%
CC(C)NC(NC(=O)Cc1ccccc1)C(Cl)(Cl)Cl (configuration not stated),-0.6%,-0.6%,-6.4,4.2%,-2.1,8.8%
Cc1cc(=O)[nH]c(N=N/C(=N/Nc2ccccc2C)c2ccccc2)n1,-7.0%,?,-13.9,-8.1%,8.0,8.9%
COc1cc2ccccc2cc1C(=O)N1CCCC(C(F)(F)F)C1 (configuration not stated),nt,nt,nt,3.8%,nt,-6.5%
O=C(NNC(=O)c1ccc(NC(=O)c2ccccc2)cc1)c1ccccc1,3.9%,6.1%,-10.6,6.4%,-1.1,-0.9%
SMILES,FBPA Giardia inh,LmPK inh,Shiga inhibitor,TbPYK inhibitor,Cycloheximide cs,Sm TGR inh
Fc1ccc(-c2ccc(Nc3cccc(F)c3)nn2)cc1,4.2%,3.0%,51.1*,-5.5%,46.3*,14.0%
Cc1ccc(C)c(N2CCN(C(=O)CN3CCSc4ccc(S(=O)(=O)N(C)C)cc43)CC2)c1,nt,nt,nt,-3.7%,nt,0.1%
O=C(Nc1ccc(Cl)c(Cl)c1)N1CCOCC1,0.5%,0.0%,37.0*,-0.3%,14.7,15.4%
Fc1ccc(N2CCN(c3cnc4ccccc4n3)CC2)cc1,-1.8%,-8.4%,91.1*,2.1%,48.7*,-4.1%
Cc1ccc(S(=O)(=O)CCC(=O)N(CCCN2CCOCC2)c2nc3ccccc3s2)cc1,nt,nt,nt,0.7%,nt,14.1µM*
O=C(Cn1ccc2ccccc2c1=O)NCCC(=O)Nc1cccc(Cl)c1,8.8%,-5.1%,20.6,-2.0%,-5.8,1.0%
CCOC(=O)N1CCN(C(=O)C[C@@H]2C[C@@]3(C(=O)OCC)CCC=C3N(Cc3ccccc3)C2=O)CC1,nt,nt,nt,-2.7%,nt,nt
O=C(NCc1ccc(F)cc1)c1cc(C2CCCN(C(=O)c3ccccn3)C2)on1 (configuration not stated),nt,nt,nt,-1.5%,nt,nt
Cc1ccc(Nc2nc(N)nc(CSc3nc(C)cc(C)n3)n2)cc1,1.8%,2.4%,-5.0,-2.9%,2.9,-4.7%
C[C@@H]1NCCc2cc(O)c(O)cc21,-29.2%[21.7 µM],nt,nt,0.2%,nt,44.7µM*
O=c1c2ccccc2nnn1Cc1nnc(-c2ccccc2Br)o1,9.1%,2.3%,127.8*,5.6%,44.3*,-0.8%
O=C1c2ccccc2C(=O)N1OCc1c(F)cccc1Cl,-9.4%,0.2%,16.5,-2.7%,21.9*,nt
Cc1ccc(C(=O)NC(=S)Nc2cccnc2Cl)cc1,?,-1.9%,90.8*,0.3%,46.7*,15.8µM*
CC(C)(C)NC(=O)c1ccnc(C(C)(C)C)c1,-4.4%,8.6%,66.3,6.9%,8.5,-2.8%
CC(C)N1CCC(C)(C(=O)Nc2cccc(Oc3ccccc3)c2)C1 (configuration not stated),nt,nt,nt,0.1%,nt,nt
COc1cccc(NC(=O)c2cnn(-c3ccccc3)c2C)c1,-21.3%,-16.7%,53.3*,-20.0%,32.1*,4.5%
COc1ccccc1N=Nc1ccc(N)c(C)c1,0.8%,-1.6%,91.3,6.6%,32.4*,34.3%
CCOc1cc(NC(C)=O)ccc1C(=O)OC,0.2%,nt,-7.1,-3.9%,11.2,nt
COc1ccc(C(CNC(=O)c2ccc(NS(=O)(=O)c3cccc([N+](=O)[O-])c3)cc2)N2CCOCC2)cc1 (configuration not stated),14.5%,-7.9%,13.8,0.6%,-2.3,2.6%
O=C(NCC(c1ccco1)N1CCCCC1)c1cc2c(s1)CCCC2 (configuration not stated),nt,nt,nt,1.8%,nt,-23.7%
COc1ccccc1C(=O)N1CCN(Cc2cc(=O)oc3cc(C)ccc23)CC1,nt,nt,nt,6.9%,nt,-18.3%
CC(C)c1cc(C(=O)NNC(=S)NC2CCCCC2)cs1,nt,-3.0%,51.0*,-7.8%,31.6*,-23.0%
CCN1C(=O)[C@H]2[C@@H](c3ccc(-c4ccc5c(c4)OCO5)c(OC)c3)N[C@@](CC(C)C)(C(=O)OC)[C@H]2C1=O,nt,nt,nt,-1.3%,nt,50.1µM*
COc1ccccc1N1CCN(c2nc3ccccn3c(=O)c2C=O)CC1,-1.0%,0.9%,34.9*,-10.0%,29.2*,-1.9%
